Data from the supplement of paper PMC10646978.
± gives the standard deviation.

Experiments:
Conditions in all cases: modulator concentration 10 µM
[1] = tested on: RAW-Dual (murine macrophage reporter line); assay: NF-kB reporter (SEAP) activity fold change vs agonist alone; higher = enhanced NF-kB activity
Outline: (§1)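 RAW-Dual murine macrophage reporter cells were seeded at 50 000 per well in 384-well plates and pre-incubated 1 hour at 37 °C with compound pin-transferred to 10 μM final. After 1 hour, a PRR agonist was added and cells incubated overnight. Supernatant NF-κB (SEAP, QUANTI-Blue, 620 nm absorbance) and IRF (Lucia luciferase, QUANTI-Luc, luminescence) signals were divided by the mean agonist-only control on the same plate to give fold change. Two replicate plates were averaged, with errors by propagation.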

[2] = tested on: RAW-Dual (murine macrophage reporter line); assay: IRF reporter (Lucia luciferase) activity fold change vs agonist alone; higher = enhanced IRF activity
Outline: as §1

[3] = tested on: RAW-Dual (murine macrophage reporter line); assay: viability score (confluency relative to resting cells, overnight) (fraction); higher = more viable, active = viable (0.7 or more)
Outline: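 Compound was added at a final 10 μM to RAW-Dual macrophages in 384-well plates and left overnight. Confluency was imaged with IncuCyte, and two masks were generated in IncuCyte software over all imaged wells. Each viability score is confluency relative to resting cells, and a compound met the cutoff only when both masks were above 70% of resting cells.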

[4] = agonist: CpG ODN 1826 0.5 ug/mL

| Compound | NF-kB reporter [1, 4] | NF-kB reporter ([1]; agonist: LPS 0.1 ug/mL) | NF-kB reporter ([1]; agonist: MPLA […]) | IRF reporter ([2]; agonist: 3'3'-cGAMP 10 ug/mL) | IRF reporter ([2]; agonist: LPS 0.1 ug/mL) | IRF reporter ([2]; agonist: MPLA […]) | viability score [3] |
| --- | --- | --- | --- | --- | --- | --- | --- |
| CN(C(=O)COc1coc(CN2CCN(c3ccccc3)CC2)cc1=O)c1ccccc1 | 0.931 ± 0.052 | 0.933 ± 0.06 | 0.977 ± 0.057 | 0.97 ± 0.034 | 1.18 ± 0.12 | 0.986 ± 0.088 | 1 (active) |
| CCN(CC)C(=O)N1CCN(C)CC1.O=C(O)CC(O)(CC(=O)O)C(=O)O | 1.04 ± 0.19 | 0.975 ± 0.18 | 0.92 ± 0.065 | 0.895 ± 0.057 | 1.23 ± 0.23 | 1.16 ± 0.27 | 0.995 (active) |
| Cc1ccc(OCC(=O)N2CCN(c3ccc(-n4cncn4)nn3)CC2)c(C(C)(C)C)c1 | 1.11 ± 0.13 | 0.971 ± 0.085 | 1.27 ± 0.037 | 0.964 ± 0.07 | 0.948 ± 0.099 | 0.87 ± 0.15 | 0.999 (active) |
| CCCC1=NN2C(=N)C(=Cc3cccc(OCc4ccccc4F)c3)C(=O)N=C2S1 | 0.983 ± 0.12 | 0.999 ± 0.1 | 0.972 ± 0.061 | 0.964 ± 0.064 | 1.6 ± 0.16 | 1.17 ± 0.097 | 1.01 (active) |
| CC(C)Cn1cc(Cl)c(=O)n(CC(C)C)c1=O | 1.12 ± 0.068 | 1 ± 0.11 | 1.01 ± 0.056 | 1.03 ± 0.037 | 1 ± 0.066 | 0.991 ± 0.19 | 0.996 (active) |
| Cc1oncc1CNC(=O)c1ccc(C(C)(C)C)cc1 | 1.18 ± 0.089 | 1.1 ± 0.083 | 1.07 ± 0.049 | 0.779 ± 0.039 | 1.01 ± 0.05 | 1.02 ± 0.099 | 0.996 (active) |
| Br.Fc1ccc(-c2csc(Nc3ccc4c(c3)OCO4)n2)cc1 | 0.871 ± 0.076 | 0.946 ± 0.066 | 1.02 ± 0.038 | 0.315 ± 0.022 | 1.03 ± 0.076 | 1.29 ± 0.12 | 0.999 (active) |
| COc1cccc(-c2nnc(NC(=O)C3CC3)o2)c1 | 1.21 ± 0.071 | 0.987 ± 0.096 | 0.999 ± 0.037 | 0.95 ± 0.055 | 1.04 ± 0.057 | 1.11 ± 0.12 | 1 (active) |
| CC(=O)Nc1nnc(S(N)(=O)=O)s1 | 1.57 ± 0.56 | 1.08 ± 0.18 | 1.07 ± 0.11 | 0.941 ± 0.029 | 1.28 ± 0.32 | 0.921 ± 0.095 | 0.998 (active) |
| COc1ccccc1N1C(=O)C(=Cc2ccc3c(c2)OCO3)SC1=S | 0.99 ± 0.16 | 1.05 ± 0.17 | 0.945 ± 0.14 | 0.951 ± 0.046 | 1.2 ± 0.24 | 1.22 ± 0.36 | 0.999 (active) |
| CCCCC(=O)N(Cc1ccc(-c2ccccc2-c2nn[nH]n2)cc1)C(C(=O)O)C(C)C (configuration not stated) | 1.12 ± 0.27 | 0.965 ± 0.081 | 1.02 ± 0.082 | 0.71 ± 0.055 | 1.03 ± 0.14 | 1.04 ± 0.2 | 1 (active) |
| CCN(CC)c1nc(Nc2ccc([N+](=O)[O-])cc2)nc(N(CC)CC)n1 | 0.635 ± 0.04 | 1.07 ± 0.069 | 0.953 ± 0.058 | 0.972 ± 0.044 | 1.16 ± 0.12 | 1.01 ± 0.12 | 0.998 (active) |
| O=C(NC1CCC(Oc2ncc(F)cn2)CC1)c1cccc(F)c1 (configuration not stated) | 0.976 ± 0.084 | 1.01 ± 0.079 | 0.913 ± 0.079 | 1.01 ± 0.064 | 1.08 ± 0.088 | 1.04 ± 0.27 | 1.01 (active) |
| Cc1nonc1OC(C)CNc1ccc([N+](=O)[O-])cc1 (configuration not stated) | 0.989 ± 0.078 | 1.01 ± 0.083 | 1.14 ± 0.089 | 0.84 ± 0.11 | 0.995 ± 0.1 | 0.843 ± 0.15 | 0.998 (active) |
| COc1cc(Br)c(C=C(C#N)c2nn(-c3ccccc3)c(N)c2C#N)cc1OC | 1.25 ± 0.1 | 1.09 ± 0.08 | 1.07 ± 0.1 | 0.936 ± 0.025 | 1.25 ± 0.24 | 1.18 ± 0.25 | 1.01 (active) |
| CCCc1cc(=O)oc2cc(OCC(=O)OC)c(Cl)cc12 | 1.1 ± 0.09 | 0.967 ± 0.13 | 1.03 ± 0.041 | 0.96 ± 0.13 | 1.04 ± 0.1 | 1.09 ± 0.18 | 0.998 (active) |
| O=c1[nH]cnc2ccccc12 | 0.416 ± 0.14 | 0.159 ± 0.013 | 0.215 ± 0.019 | 0.133 ± 0.013 | 0.378 ± 0.098 | 0.0913 ± 0.014 | 0.561 (inactive) |
| CC(=O)N1CCC(Cn2ccc3cccnc32)CC1 | 1.04 ± 0.078 | 1.02 ± 0.11 | 0.996 ± 0.048 | 0.949 ± 0.035 | 0.957 ± 0.056 | 1.02 ± 0.11 | 0.994 (active) |

| Compound | NF-kB reporter [1, 4] | NF-kB reporter ([1]; agonist: LPS 0.1 ug/mL) | NF-kB reporter ([1]; agonist: MPLA […]) | IRF reporter ([2]; agonist: 3'3'-cGAMP 10 ug/mL) | IRF reporter ([2]; agonist: LPS 0.1 ug/mL) | IRF reporter ([2]; agonist: MPLA […]) | viability score [3] |
| --- | --- | --- | --- | --- | --- | --- | --- |
| CCN(CC)C(=O)C(=Cc1ccc(Br)cc1)NC(=O)c1ccccc1OC | 1.06 ± 0.084 | 1.09 ± 0.11 | 1.09 ± 0.075 | 1.14 ± 0.028 | 1.61 ± 0.25 | 1.28 ± 0.12 | 1.01 (active) |
| CCOC(=O)C1=C(C)NC(C)=C(C(=O)OCC)C1c1cccs1 | 0.836 ± 0.23 | 0.998 ± 0.089 | 0.965 ± 0.12 | 0.929 ± 0.071 | 1.09 ± 0.3 | 1.08 ± 0.25 | 0.978 (active) |
| NCC(O)CNCCc1ccccc1 (configuration not stated) | 0.782 ± 0.067 | 1.02 ± 0.13 | 1.22 ± 0.069 | 0.575 ± 0.021 | 1.12 ± 0.12 | 1.02 ± 0.093 | 1 (active) |
| COC(=O)c1c(NC(=O)C2CCCCC2)sc2c1CC(C)(C)NC2(C)C | 1.12 ± 0.095 | 1.24 ± 0.1 | 1.47 ± 0.16 | 0.764 ± 0.08 | 1.06 ± 0.1 | 1.82 ± 0.38 | 0.419 (inactive) |
| Cl.N=c1ccn2c(n1)OC1C(O)C(CO)OC12 (configuration not stated) | 1.41 ± 0.38 | 1.17 ± 0.17 | 1.16 ± 0.073 | 0.696 ± 0.026 | 1.15 ± 0.18 | 0.959 ± 0.091 | 0.733 (active) |
| Cc1cccc(Cn2c(=O)c3nscc3n(Cc3ccc(F)c(F)c3)c2=O)c1 | 1.14 ± 0.099 | 1.09 ± 0.087 | 1.21 ± 0.11 | 0.997 ± 0.048 | 1.01 ± 0.093 | 0.899 ± 0.22 | 0.995 (active) |
| COc1c2occc2cc2ccc(=O)oc12 | 1.44 ± 0.21 | 1.21 ± 0.11 | 0.907 ± 0.051 | 0.91 ± 0.029 | 1.3 ± 0.15 | 1.04 ± 0.08 | 0.989 (active) |
| CCN1CC(CCN2CCOCC2)C(c2ccccc2)(c2ccccc2)C1=O (configuration not stated) | 1.18 ± 0.32 | 1.04 ± 0.072 | 1.05 ± 0.067 | 0.874 ± 0.03 | 1.28 ± 0.14 | 1.29 ± 0.24 | 1.01 (active) |
| CCCCc1c(C)nc(NN=C(C)c2cccc([N+](=O)[O-])c2)nc1O | 0.954 ± 0.081 | 0.941 ± 0.092 | 1.11 ± 0.1 | 0.912 ± 0.032 | 1.12 ± 0.15 | 1.18 ± 0.19 | 1.01 (active) |
| CCOC(=O)C1=C(C)NC(C)=C(C(=O)OCC)C1c1ccc(O)cc1 | 1.41 ± 0.23 | 0.895 ± 0.083 | 1.35 ± 0.13 | 1.01 ± 0.03 | 0.971 ± 0.16 | 0.966 ± 0.099 | 0.991 (active) |
| Cc1cc2ncc3c(n2n1)CCN(S(=O)(=O)N(C)C)C3 | 0.989 ± 0.11 | 1.01 ± 0.097 | 0.938 ± 0.043 | 1.03 ± 0.071 | 1.09 ± 0.081 | 1.05 ± 0.08 | 1 (active) |
| CC1=C(C(=O)OCC2CCCO2)C(c2ccc([N+](=O)[O-])cc2)C2=C(CC(C)(C)CC2=O)N1 (configuration not stated) | 1.16 ± 0.19 | 0.887 ± 0.08 | 0.848 ± 0.078 | 0.553 ± 0.02 | 1.04 ± 0.23 | 0.984 ± 0.11 | 0.995 (active) |
| O=c1[nH]c(NN=Cc2c3ccccc3cc3ccccc23)nc2ccccc12 | 0.919 ± 0.085 | 1.03 ± 0.061 | 0.971 ± 0.066 | 0.935 ± 0.048 | 1.82 ± 0.16 | 1.23 ± 0.19 | 0.999 (active) |
| Cc1cc(N2CCCC2)nc(Nc2ccc(NC(=O)CC(C)C)cc2)n1 | 0.131 ± 0.01 | 1.18 ± 0.087 | 1.31 ± 0.13 | 0.947 ± 0.04 | 1.3 ± 0.14 | 1.49 ± 0.2 | 0.939 (active) |
| O=C(NC1CCCCC1)c1cccc(C(F)(F)F)c1 | 0.851 ± 0.31 | 1.09 ± 0.14 | 1 ± 0.12 | 0.775 ± 0.033 | 1.15 ± 0.16 | 1.47 ± 0.3 | 0.997 (active) |
| O=S(=O)(Cc1ccccc1)c1nc2ccccc2n1Cc1ccc(Cl)cc1 | 0.661 ± 0.045 | 1.1 ± 0.071 | 0.978 ± 0.057 | 1.32 ± 0.059 | 1.35 ± 0.092 | 1.36 ± 0.19 | 0.965 (active) |
| Cc1c(-c2ccccc2)nc2ccccc2c1C(=O)N1CCCC1 | 1.09 ± 0.095 | 1.13 ± 0.087 | 1.1 ± 0.069 | 1.01 ± 0.035 | 1.62 ± 0.18 | 1.24 ± 0.13 | 1.01 (active) |
| O=C1CCc2cc(OCCCCc3nnnn3C3CCCCC3)ccc2N1 | 1.52 ± 0.27 | 1.24 ± 0.38 | 1.18 ± 0.2 | 1.01 ± 0.043 | 1.32 ± 0.2 | 1.32 ± 0.12 | 0.991 (active) |
